Positions count from the first letter of the chain named.
What was measured:
Experiment in all cases: PBM; 200 nM protein, PBS
Conditions in all cases: dsDNA, one strand shown
ALX4 [1] = biological target: ALX4 (Homo sapiens, UniProt Q9H161 200-286)
ALX4 [2] = biological target: ALX4 (Homo sapiens, UniProt Q9H161 200-286, Q225E)
HOXA2 [3] = biological target: HOXA2 (Homo sapiens, UniProt O43364 129-215, R185T)
HOXA2 [4] = biological target: HOXA2 (Homo sapiens, UniProt O43364 129-215, R185K)
HOXA2 [5] = biological target: HOXA2 (Homo sapiens, UniProt O43364 129-215, Y150S)
Chain of HOXA2 (Homo sapiens, UniProt O43364 129-215, Y150S) (O43364 129-215 Y150S): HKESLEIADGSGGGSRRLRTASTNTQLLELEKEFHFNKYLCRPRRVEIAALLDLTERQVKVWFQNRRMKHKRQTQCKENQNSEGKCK

HOXA2 [6] = biological target: HOXA2 (Homo sapiens, UniProt O43364 129-215)
Chain of HOXA2 (Homo sapiens, UniProt O43364 129-215) (O43364 129-215): as the sequence (O43364 129-215 Y150S) above, with S22Y counted along it

NKX2-6 [7] = biological target: T1, NKX2-6 (Homo sapiens, UniProt A6NCS4 118-204)
T1 sequence: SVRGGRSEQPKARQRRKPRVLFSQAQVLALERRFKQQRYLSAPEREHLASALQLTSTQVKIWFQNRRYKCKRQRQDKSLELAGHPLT

NKX2-6 [8] = biological target: T2, NKX2-6 (Homo sapiens, UniProt A6NCS4 118-204, F151L)
T2 sequence: T1 sequence with F34L

ALX1 [9] = biological target: ALX1 (Homo sapiens, UniProt Q15699 118-204, L144V)
Chain of ALX1 (Homo sapiens, UniProt Q15699 118-204, L144V) (Q15699 118-204 L144V): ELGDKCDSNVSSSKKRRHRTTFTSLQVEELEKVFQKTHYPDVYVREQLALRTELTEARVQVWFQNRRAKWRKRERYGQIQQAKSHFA

ALX1 [10] = biological target: ALX1 (Homo sapiens, UniProt Q15699 118-204, L144R)
Chain of ALX1 (Homo sapiens, UniProt Q15699 118-204, L144R) (Q15699 118-204 L144R): as the sequence (Q15699 118-204 L144V) above, with V27R counted along it

ALX1 [11] = biological target: ALX1 (Homo sapiens, UniProt Q15699 118-204)
Chain of ALX1 (Homo sapiens, UniProt Q15699 118-204) (Q15699 118-204): as the sequence (Q15699 118-204 L144V) above, with V27L counted along it

ALX3 [12] = biological target: ALX3 (Homo sapiens, UniProt O95076 139-225, N203Q)
Chain of ALX3 (Homo sapiens, UniProt O95076 139-225, N203Q) (O95076 139-225 N203Q): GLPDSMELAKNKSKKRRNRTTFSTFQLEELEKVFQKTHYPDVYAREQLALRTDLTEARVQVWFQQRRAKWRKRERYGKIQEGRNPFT

ALX3 [13] = biological target: ALX3 (Homo sapiens, UniProt O95076 139-225)
Chain of ALX3 (Homo sapiens, UniProt O95076 139-225) (O95076 139-225): as the sequence (O95076 139-225 N203Q) above, with Q65N counted along it

PROP1 [14] = biological target: PROP1 (Homo sapiens, UniProt O75360 56-141)
Chain of PROP1 (Homo sapiens, UniProt O75360 56-141) (O75360 56-141): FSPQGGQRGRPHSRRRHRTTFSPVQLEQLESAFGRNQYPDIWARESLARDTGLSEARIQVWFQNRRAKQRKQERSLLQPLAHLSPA

HESX1 = HESX1 (Homo sapiens, UniProt Q9UBX0 95-180, R109Q)
Chain of HESX1 (Q9UBX0 95-180 R109Q): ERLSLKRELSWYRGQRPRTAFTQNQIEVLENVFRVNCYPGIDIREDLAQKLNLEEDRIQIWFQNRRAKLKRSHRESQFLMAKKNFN

PROP1 [15] = biological target: PROP1 (Homo sapiens, UniProt O75360 56-141, R99H)
Chain of PROP1 (Homo sapiens, UniProt O75360 56-141, R99H) (O75360 56-141 R99H): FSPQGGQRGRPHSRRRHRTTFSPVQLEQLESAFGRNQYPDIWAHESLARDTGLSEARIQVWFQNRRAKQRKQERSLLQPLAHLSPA

ALX3 [16] = biological target: ALX3 (Homo sapiens, UniProt O95076 139-225, L168Q)
Chain of ALX3 (Homo sapiens, UniProt O95076 139-225, L168Q) (O95076 139-225 L168Q): as the sequence (O95076 139-225 N203Q) above, with L30Q, Q65N counted along it

ALX3 [17] = biological target: ALX3 (Homo sapiens, UniProt O95076 139-225, L168V)
Chain of ALX3 (Homo sapiens, UniProt O95076 139-225, L168V) (O95076 139-225 L168V): as the sequence (O95076 139-225 N203Q) above, with L30V, Q65N counted along it

PROP1 [18] = biological target: PROP1 (Homo sapiens, UniProt O75360 56-141, F88S)
Chain of PROP1 (Homo sapiens, UniProt O75360 56-141, F88S) (O75360 56-141 F88S): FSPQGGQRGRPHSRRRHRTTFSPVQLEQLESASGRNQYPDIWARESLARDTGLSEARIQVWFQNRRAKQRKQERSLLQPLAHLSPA

ALX3 [19] = biological target: ALX3 (Homo sapiens, UniProt O95076 139-225, N203S)
Chain of ALX3 (Homo sapiens, UniProt O95076 139-225, N203S) (O95076 139-225 N203S): as the sequence (O95076 139-225 N203Q) above, with Q65S counted along it

PAX4 [20] = biological target: T3, PAX4 (Homo sapiens, UniProt O43316 9-242, R200K)
T3 sequence: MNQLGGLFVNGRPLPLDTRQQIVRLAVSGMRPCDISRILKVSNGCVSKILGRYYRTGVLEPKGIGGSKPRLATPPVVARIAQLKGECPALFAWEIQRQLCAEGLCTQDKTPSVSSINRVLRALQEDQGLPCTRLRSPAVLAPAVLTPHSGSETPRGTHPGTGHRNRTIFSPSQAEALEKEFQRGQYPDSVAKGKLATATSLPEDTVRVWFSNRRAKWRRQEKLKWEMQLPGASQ

PAX4 [21] = biological target: T4, PAX4 (Homo sapiens, UniProt O43316 9-242)
T4 sequence: T3 sequence with K192R

HOXB6 = HOXB6 (Homo sapiens, UniProt P17509 132-218, K202E)
Chain of HOXB6 (P17509 132-218 K202E): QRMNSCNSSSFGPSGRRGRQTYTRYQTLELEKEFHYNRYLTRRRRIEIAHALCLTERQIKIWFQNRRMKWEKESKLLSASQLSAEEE

PAX4 [22] = biological target: T5, PAX4 (Homo sapiens, UniProt O43316 9-242, R200Q)
T5 sequence: T3 sequence with K192Q

PAX4 [23] = biological target: T6, PAX4 (Homo sapiens, UniProt O43316 9-242, F177V)
T6 sequence: T3 sequence with F169V, K192R

PAX4 [24] = biological target: T7, PAX4 (Homo sapiens, UniProt O43316 9-242, F177Y)
T7 sequence: T3 sequence with F169Y, K192R

PAX4 [25] = biological target: T8, PAX4 (Homo sapiens, UniProt O43316 9-242, R227W)
T8 sequence: T3 sequence with K192R, R219W

MSX2 [26] = biological target: MSX2 (Homo sapiens, UniProt P35548 130-214, R199I)
Chain of MSX2 (Homo sapiens, UniProt P35548 130-214, R199I) (P35548 130-214 R199I): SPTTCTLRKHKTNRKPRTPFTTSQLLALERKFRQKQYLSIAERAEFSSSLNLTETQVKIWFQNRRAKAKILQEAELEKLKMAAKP

MSX2 [27] = biological target: MSX2 (Homo sapiens, UniProt P35548 130-214)
Chain of MSX2 (Homo sapiens, UniProt P35548 130-214) (P35548 130-214): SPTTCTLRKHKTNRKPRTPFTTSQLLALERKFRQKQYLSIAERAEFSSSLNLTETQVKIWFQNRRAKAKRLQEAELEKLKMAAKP

MSX2 [28] = biological target: MSX2 (Homo sapiens, UniProt P35548 130-214, F161Y)
Chain of MSX2 (Homo sapiens, UniProt P35548 130-214, F161Y) (P35548 130-214 F161Y): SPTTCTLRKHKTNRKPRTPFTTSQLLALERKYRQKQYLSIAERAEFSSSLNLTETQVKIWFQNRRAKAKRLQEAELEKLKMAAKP

Chain of ALX4 (Homo sapiens, UniProt Q9H161 200-286) (Q9H161 200-286): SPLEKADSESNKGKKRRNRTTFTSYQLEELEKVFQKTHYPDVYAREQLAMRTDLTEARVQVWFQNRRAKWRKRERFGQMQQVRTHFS
Chain of ALX4 (Homo sapiens, UniProt Q9H161 200-286, Q225E) (Q9H161 200-286 Q225E): as the sequence (Q9H161 200-286) above, with Q26E counted along it
Chain of HOXA2 (Homo sapiens, UniProt O43364 129-215, R185K) (O43364 129-215 R185K): as the sequence (O43364 129-215 Y150S) above, with S22Y, R57K counted along it
Chain of HOXA2 (Homo sapiens, UniProt O43364 129-215, R185T) (O43364 129-215 R185T): as the sequence (O43364 129-215 Y150S) above, with S22Y, R57T counted along it

CCGCAGAC was tested, and the binding signal (ALX4 [1]) was 8.08 upbm affinity estimate (log intensity, higher = more binding, comparable within an allelic series), the binding signal (ALX4 [2]) was 8.21 upbm affinity estimate (log intensity, higher = more binding, comparable within an allelic series) and the binding signal (HOXA2 [3]) was 7.17 upbm affinity estimate (log intensity, higher = more binding, comparable within an allelic series). For the same sequence, the binding signal (HOXA2 [4]) was 10.2 upbm affinity estimate (log intensity, higher = more binding, comparable within an allelic series), the binding signal (HOXA2 [5]) was 10.5 upbm affinity estimate (log intensity, higher = more binding, comparable within an allelic series) and the binding signal (HOXA2 [6]) was 6.96 upbm affinity estimate (log intensity, higher = more binding, comparable within an allelic series).
In the case of CCACATGG, the binding signal (ALX4 [1]) was 8.13 upbm affinity estimate (log intensity, higher = more binding, comparable within an allelic series), the binding signal (ALX4 [2]) was 8.32 upbm affinity estimate (log intensity, higher = more binding, comparable within an allelic series) and the binding signal (NKX2-6 [7]) was 9.61 upbm affinity estimate (log intensity, higher = more binding, comparable within an allelic series). For the same sequence, the binding signal (NKX2-6 [8]) was 9.23 upbm affinity estimate (log intensity, higher = more binding, comparable within an allelic series).
With ACCCTCGG the binding signal (ALX4 [1]) was 8.1 upbm affinity estimate (log intensity, higher = more binding, comparable within an allelic series), the binding signal (ALX4 [2]) was 8.11 upbm affinity estimate (log intensity, higher = more binding, comparable within an allelic series) and the binding signal (ALX1 [9]) was 6.49 upbm affinity estimate (log intensity, higher = more binding, comparable within an allelic series). The binding signal (ALX1 [10]) was 6.58 upbm affinity estimate (log intensity, higher = more binding, comparable within an allelic series) and the binding signal (ALX1 [11]) was 6.48 upbm affinity estimate (log intensity, higher = more binding, comparable within an allelic series).
AATTAAAG was tested, and the binding signal (ALX4 [1]) was 13.6 upbm affinity estimate (log intensity, higher = more binding, comparable within an allelic series), the binding signal (ALX4 [2]) was 12.8 upbm affinity estimate (log intensity, higher = more binding, comparable within an allelic series) and the binding signal (ALX1 [9]) was 11.4 upbm affinity estimate (log intensity, higher = more binding, comparable within an allelic series). For the same sequence, the binding signal (ALX3 [12]) was 8.35 upbm affinity estimate (log intensity, higher = more binding, comparable within an allelic series), the binding signal (ALX1 [10]) was 11 upbm affinity estimate (log intensity, higher = more binding, comparable within an allelic series) and the binding signal (ALX3 [13]) was 12.3 upbm affinity estimate (log intensity, higher = more binding, comparable within an allelic series). For the same sequence, the binding signal (PROP1 [14]) was 11.2 upbm affinity estimate (log intensity, higher = more binding, comparable within an allelic series), the binding signal (HESX1) was 8.69 upbm affinity estimate (log intensity, higher = more binding, comparable within an allelic series) and the binding signal (PROP1 [15]) was 10.9 upbm affinity estimate (log intensity, higher = more binding, comparable within an allelic series). For the same sequence, the binding signal (ALX3 [16]) was 10.3 upbm affinity estimate (log intensity, higher = more binding, comparable within an allelic series), the binding signal (ALX3 [17]) was 9.9 upbm affinity estimate (log intensity, higher = more binding, comparable within an allelic series) and the binding signal (PROP1 [18]) was 7.55 upbm affinity estimate (log intensity, higher = more binding, comparable within an allelic series). For the same sequence, the binding signal (ALX3 [19]) was 8.43 upbm affinity estimate (log intensity, higher = more binding, comparable within an allelic series).
CATATTAA was tested, and the binding signal (PAX4 [20]) was 11.8 upbm affinity estimate (log intensity, higher = more binding, comparable within an allelic series), the binding signal (PAX4 [21]) was 12.1 upbm affinity estimate (log intensity, higher = more binding, comparable within an allelic series) and the binding signal (HOXB6) was 10 upbm affinity estimate (log intensity, higher = more binding, comparable within an allelic series). The binding signal (ALX3 [12]) was 8.63 upbm affinity estimate (log intensity, higher = more binding, comparable within an allelic series), the binding signal (PAX4 [22]) was 11.8 upbm affinity estimate (log intensity, higher = more binding, comparable within an allelic series) and the binding signal (PAX4 [23]) was 10.8 upbm affinity estimate (log intensity, higher = more binding, comparable within an allelic series). The binding signal (PAX4 [24]) was 11 upbm affinity estimate (log intensity, higher = more binding, comparable within an allelic series), the binding signal (PAX4 [25]) was 11 upbm affinity estimate (log intensity, higher = more binding, comparable within an allelic series) and the binding signal (ALX3 [19]) was 8.71 upbm affinity estimate (log intensity, higher = more binding, comparable within an allelic series).
For ACGGAGGC, the binding signal (ALX4 [1]) was 8.04 upbm affinity estimate (log intensity, higher = more binding, comparable within an allelic series), the binding signal (ALX4 [2]) was 8.29 upbm affinity estimate (log intensity, higher = more binding, comparable within an allelic series) and the binding signal (MSX2 [26]) was 9.59 upbm affinity estimate (log intensity, higher = more binding, comparable within an allelic series). For the same sequence, the binding signal (ALX3 [12]) was 7.76 upbm affinity estimate (log intensity, higher = more binding, comparable within an allelic series), the binding signal (MSX2 [27]) was 9.53 upbm affinity estimate (log intensity, higher = more binding, comparable within an allelic series) and the binding signal (ALX3 [13]) was 7.71 upbm affinity estimate (log intensity, higher = more binding, comparable within an allelic series). The binding signal (PROP1 [14]) was 6.67 upbm affinity estimate (log intensity, higher = more binding, comparable within an allelic series), the binding signal (PROP1 [15]) was 6.65 upbm affinity estimate (log intensity, higher = more binding, comparable within an allelic series) and the binding signal (ALX3 [16]) was 7.84 upbm affinity estimate (log intensity, higher = more binding, comparable within an allelic series). The binding signal (ALX3 [17]) was 7.82 upbm affinity estimate (log intensity, higher = more binding, comparable within an allelic series), the binding signal (PROP1 [18]) was 6.49 upbm affinity estimate (log intensity, higher = more binding, comparable within an allelic series) and the binding signal (MSX2 [28]) was 9.52 upbm affinity estimate (log intensity, higher = more binding, comparable within an allelic series). The binding signal (ALX3 [19]) was 7.76 upbm affinity estimate (log intensity, higher = more binding, comparable within an allelic series).
With CCTGCGAG the binding signal (ALX4 [1]) was 7.97 upbm affinity estimate (log intensity, higher = more binding, comparable within an allelic series), the binding signal (ALX4 [2]) was 7.97 upbm affinity estimate (log intensity, higher = more binding, comparable within an allelic series) and the binding signal (MSX2 [26]) was 9.6 upbm affinity estimate (log intensity, higher = more binding, comparable within an allelic series). The binding signal (MSX2 [27]) was 9.6 upbm affinity estimate (log intensity, higher = more binding, comparable within an allelic series) and the binding signal (MSX2 [28]) was 9.61 upbm affinity estimate (log intensity, higher = more binding, comparable within an allelic series).
For CGTGGAGC, the binding signal (ALX4 [1]) was 8.15 upbm affinity estimate (log intensity, higher = more binding, comparable within an allelic series), the binding signal (ALX4 [2]) was 8.37 upbm affinity estimate (log intensity, higher = more binding, comparable within an allelic series) and the binding signal (MSX2 [26]) was 9.58 upbm affinity estimate (log intensity, higher = more binding, comparable within an allelic series). The binding signal (MSX2 [27]) was 9.61 upbm affinity estimate (log intensity, higher = more binding, comparable within an allelic series) and the binding signal (MSX2 [28]) was 9.61 upbm affinity estimate (log intensity, higher = more binding, comparable within an allelic series).
CGGGCCTC was tested, and the binding signal (ALX4 [1]) was 8.16 upbm affinity estimate (log intensity, higher = more binding, comparable within an allelic series), the binding signal (ALX4 [2]) was 8.25 upbm affinity estimate (log intensity, higher = more binding, comparable within an allelic series) and the binding signal (PROP1 [14]) was 6.76 upbm affinity estimate (log intensity, higher = more binding, comparable within an allelic series). The binding signal (PROP1 [15]) was 6.84 upbm affinity estimate (log intensity, higher = more binding, comparable within an allelic series) and the binding signal (PROP1 [18]) was 6.55 upbm affinity estimate (log intensity, higher = more binding, comparable within an allelic series).
For GTCTTAAA, the binding signal (PAX4 [20]) was 10.3 upbm affinity estimate (log intensity, higher = more binding, comparable within an allelic series) and the binding signal (PAX4 [21]) was 10.4 upbm affinity estimate (log intensity, higher = more binding, comparable within an allelic series).
